DAX1 inh-1 – NR0B1 (DAX1) inhibition. inhibition, % at 6.75 µM. 340,000 compounds, 0.99% hits. AID 504766. HEK293 Gal4-DAX1 luciferase reporter, luminescence. P51843;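 active = inhibition above the mean over all tested compounds plus 3 SD, cut at about 4.2% in these data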;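 note: 0% = DAX1-transfected cells with DMSO and 100% = empty-vector control cells with DMSO; inhibition shows as a rise in luminescence from relieved DAX1 repression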
Target sequence (P51843 207-470 limits assumed): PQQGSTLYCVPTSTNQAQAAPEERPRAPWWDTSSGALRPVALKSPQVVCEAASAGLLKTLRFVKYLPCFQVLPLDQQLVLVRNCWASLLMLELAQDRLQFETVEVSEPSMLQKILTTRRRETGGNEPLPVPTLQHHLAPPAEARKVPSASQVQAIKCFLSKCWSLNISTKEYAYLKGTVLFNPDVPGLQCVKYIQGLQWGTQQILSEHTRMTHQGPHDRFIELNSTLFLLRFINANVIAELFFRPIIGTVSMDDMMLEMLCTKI
hcDAF-12 act – H. contortus DAF-12 activation, primary screen. HEK293 hcDAF-12 lit1-tk-luc reporter, luminescence; 0% DMSO, 100% Δ7-dafachronic acid. activation, % at 6.8 µM. 370,000 compounds, 1.4% hits. AID 652067;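 active = activation above the mean of all tested compounds plus 3 SD, cut at about 5.5% in these data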;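 note: 100% = response to 3 µM Δ7-dafachronic acid high control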
DAX1 inh-2 – inhibitors of DAX1 repression of SF-1 activated StAR promoter. HEK293T StAR-luciferase reporter, SF-1/DAX-1 repression relief. inhibition, % at 6.8 µM. 370,000 compounds, 1.1% hits;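 active = inhibition above the mean over all tested compounds plus 3 SD, cut at about 3.6% in these data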;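 note: 0% = DAX-1 cells with DMSO and 100% = cells lacking DAX-1 with DMSO; higher inhibition means more luminescence from relief of DAX-1 repression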
hgDAF12 agonist – activates the H. glycines DAF-12 receptor ligand-binding domain. HEK293 GAL4-hgDAF12 UAS-luciferase reporter, agonist luminescence; normalized to butyrate control. activation, % at 6.8 µM. 370,000 compounds, 1.8% hits. AID 687014;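 active = activation above a cutoff set at the mean of all screened compounds plus 3 SD, cut at about 10% in these data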;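 note: 0% = DMSO wells and 100% = sodium butyrate wells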
ssDAF12 agonist – activators of S. stercoralis DAF-12 nuclear receptor; HEK293 ssDAF-12/GRIP1 lit1-tk-luc reporter, luminescence; % of 3 µM dafachronic acid response; activation, % at 6.8 µM; 370,000 compounds, 1% hits;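 active = activation above the mean over all tested compounds plus 3 SD, cut at about 0.9% in these data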;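 note: 0% = DMSO-only wells and 100% = 3 µM delta7-dafachronic acid wells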
* hit, by the source's call; x = no result shown. This is a sample that favours compounds with a hit; in the whole collection about 4.1% have one here.

SMILES	DAX1 inh-1	hcDAF-12 act	DAX1 inh-2	hgDAF12 agonist	ssDAF12 agonist
C(#Cc1ccccc1)Cn1nnc2ccccc21	1	0	1	3	-1
Cn1cc(Br)c(NC(=O)/C=C/C(=O)O)n1	0	0	0	1	-1
O=C(NCCCN1CCOCC1)C(=O)N/N=C/c1ccc(F)cc1	-1	1	0	1	-2
CCN1CCN(C(=O)c2cc3c(s2)-c2c(C)cccc2OC3)CC1	5.9*	x	x	x	x
Cc1nn(CC(=O)N2CCN(c3cccc(C(F)(F)F)c3)CC2)c(=O)c2cccn12	0	2	0	0	-1
Clc1ccc(NC2(c3nnnn3C3CCCCC3)CCCCC2)cc1	4.7*	-1	0	0	-1
O=C(N/N=C/c1cccc(O)c1)c1ccc(-n2cnnn2)cc1	0	2	-1	-2	-1
O=C1CC(c2ccccc2)=NO1	1	1	0	-1	-1
COC(=O)c1ccc(NC(=O)c2nc(S(=O)(=O)Cc3cccc(C)c3)ncc2Cl)cc1	0	-4	-2	-9	-1
CCOC(=O)c1nnn(CC(=O)N2N=C(c3ccccc3)CC2c2ccccc2)c1C(=O)OCC (stereo unspecified)	5.1*	0	0	-1	-1
Cc1cc(C)c2[nH]c(O)c(N=Nc3ccc(C(=O)O)cc3)c2c1	-1	2	0	2	0
C/C(=N/NC(=O)C1CCCC1)c1ccc(NC(=O)C(F)(F)F)cc1	0	-1	0	2	0
Cc1cccn2c(=O)c3cc(C(=O)NC(C)c4ccccc4)c(=N)n(CCCn4ccnc4)c3nc12 (stereo unspecified)	4	0	0	11*	-2
CCCCOCCCNC(=O)C[C@H]1C[C@@]2(C(=O)OC)C(=C[C@H](C(C)(C)C)O[C@@H]2C)N(Cc2ccc(Cl)cc2Cl)C1=O	x	-3	0	-1	-1
C=CCn1c(SCCOC)nc2c1c(=O)[nH]c(=O)n2C	1	6.5*	2	-3	-1
Cc1ccc(-c2nn[nH]n2)cc1	-1	4	0	1	1.1*
COc1ccc(NC(=O)OCCN2CCCC23CCC(c2ccccc2)CC3)cc1 (stereo unspecified)	x	-1	x	1	-2
Cc1ccc(C(=O)Nc2ncc(Cc3ccc(F)cc3)s2)o1	2	5	4.2*	7	0
C/C(=N\Nc1nc2ccccc2[nH]1)c1ccc2c(c1)OCO2	0	-1	1	2	-2
O=C(CSc1nnc(C2COc3ccccc3O2)o1)Nc1nccs1 (stereo unspecified)	4.4*	x	x	x	x
CN(C)C(CNC(=O)c1ccc2ccccc2n1)c1ccccc1 (stereo unspecified)	-1	0	0	0	-1
CN(C)S(=O)(=O)c1cccc(NC(=O)c2c[nH]c3ccccc23)c1	-1	2	0	3	1.3*
CN(CCCOC(=O)c1cccs1)C1CN(Cc2cn(Cc3ccccc3Cl)nn2)S(=O)(=O)C1 (stereo unspecified)	x	-2	-1	1	-1
CC(C)c1ccc(OCC(=O)N2CCCCCC2)c(Br)c1	1	2	1	11*	-1
COc1ccc(Nc2nc3ccccc3n2C)cc1	6.4*	5	1	12*	0
SMILES	DAX1 inh-1	hcDAF-12 act	DAX1 inh-2	hgDAF12 agonist	ssDAF12 agonist
COc1ccccc1C(=O)Nc1nc2cc3c(cc2s1)OCO3	4	4	2	12*	0
O=C(/C=C/c1ccc(S(=O)(=O)N2CCOCC2)cc1)NCc1ccccc1Cl	-1	-2	-1	-2	-2
COC(=O)COc1ccsc1C(=O)OC	4.2*	-1	0	-2	-1
O=C(CCS(=O)(=O)c1cccs1)NC1CCCCCC1	2	1	1	12*	0
CC(OC(=O)c1cc(O)c2ccccc2c1O)C(=O)Nc1ccc(C(N)=O)cc1 (stereo unspecified)	1	4	-2	1	1.4*
O=C(c1cccc(Cl)c1)C1CCCN(S(=O)(=O)c2ccccc2)C1 (stereo unspecified)	-1	3	-3	-1	-1
CCc1c(C)sc(NC(=S)N2CCN(CC)CC2)c1C(=O)OC	5.2*	-2	0	1	-2
Cc1cc(N/C=C\c2nnnn2-c2ccccc2)no1	1	1	-1	6	0
Cc1ccc(NC(=O)C(C)N2C(=O)c3ccccc3C2=O)cc1S(=O)(=O)N1CCOCC1 (stereo unspecified)	0	0	0	1	-1
COc1cc(/C=N/Nc2ccc(C(F)(F)F)cn2)ccc1O	-1	3	0	4	0
Cc1nc(SCC(=O)Nc2cc(Cl)ccc2[N+](=O)[O-])nc(C)c1C	1	-1	-1	-2	-1
COc1ccc(CN(CC(=O)NCc2ccc3c(c2)OCO3)C(=O)c2csnn2)cc1	0	0	0	-1	-1
C/C(Cn1cnc([N+](=O)[O-])n1)=N\NC(=O)c1ccccc1	4.3*	1	2	6	-1
O=C(NCCc1ccccc1)C1CCCN1C(=O)Nc1ccc(F)cc1 (stereo unspecified)	5.1*	3	0	0	-1
COc1ccc2nc(NC(=O)CSCC(=O)Nc3cc(C)on3)sc2c1	0	3	4.2*	8	0
CN(C)c1cc(-c2ccccc2)nc(-c2ccccc2)n1	0	0	0	1	-1
CCCCOC(=O)c1nnc(-c2ccccc2)o1	5.1*	0	0	-2	-2
N#C/C(=N\Nc1ccccc1)C(=N)N1CCCCCC1	6.8*	5	2	10	1
O=C(Nc1cccc(C(F)(F)F)c1)OC1CCC12CCC(c1ccccc1)CC2 (stereo unspecified)	x	4	-1	1	-1
NC(=O)c1ccccc1NC(=O)c1ccc2c(c1)OCO2	2	2	1	11*	0
CC(C)OC(=O)c1ccc(NC(=O)c2ccccc2)cc1	0	-1	2	5	-1
Cc1ccc2nc(C3CCCCC3)[nH]c2c1	4.7*	2	2	12*	0
Cc1ccc(-c2c[n+](CC(=O)Nc3ccccc3C)c3n2CCC3)cc1	4.3*	1	0	-1	-2
Cc1cccc2nc(CSc3nc4ccc([N+](=O)[O-])cc4[nH]3)c(Br)n12	0	5	0	1	0
Cn1c(-c2ccc(Br)o2)nc2cc(Br)ccc21	4.5*	1	1	2	-1

Screens as filed in PubChem.
